{"source": "PubChem BioAssay (EPA / NIEHS)", "note": "“And” between values parts separate entries of the source, which are not always exact repeats. Equal values may be shown once. More than one record can exist for a structure, and the calls need not agree. The source made the active and inactive calls. How the source made its calls: active means hit-call score of the fitted dose curve at least 0.9, where 1 is the maximum; inactive means score below 0.9."}
{"system": "not listed separately", "experiment": "ATG_DR4_LXR_CIS: Attagene CIS-FACTORIAL HepG2 Assay for human Liver X Receptor (LXR), DR4 submotif (AID 2282929)", "conditions": "HepG2 Attagene DR4 cis-reporter, mRNA transcription; actives raise or lower the signal", "procedure,_shortened": "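DR4 cis-reporter in HepG2, 24 h exposure. Detection: RT-PCR, 6-FAM labelling, CE fragment analysis. Endpoint fitted bidirectionally, DMSO = baseline.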"}
{"compound": "C[Si](C)(C)C(F)(F)C(F)(F)C(F)(F)F", "outcome": "inactive"}
{"compound": "FC(F)C(F)(F)COCC1CO1", "note": "(stereo unspecified)", "outcome": "inactive"}
{"compound": "CCOC(N)=O", "outcome": "inactive"}
{"compound": "CCc1cccc(CC)c1N", "outcome": "inactive"}
{"compound": "Cc1cccc(O)c1C", "outcome": "inactive"}
{"compound": "C[C@]12C=CC(=O)C=C1CC[C@H]1[C@@H]3C[C@@H](O)[C@](O)(C(=O)CO)[C@@]3(C)C[C@H](O)[C@@]12F", "outcome": "inactive"}
{"compound": "OCCOCCOCCO", "outcome": "inactive"}
{"compound": "Cc1nc(-c2ccccn2)ncc1C(=O)Nn1cc(C)c2cc(F)ccc21", "outcome": "inactive"}
{"compound": "O=S(=O)(O)CCC(F)(F)C(F)(F)C(F)(F)C(F)(F)C(F)(F)C(F)(F)F", "outcome": "inactive"}
{"compound": "O=C1CN(N=Cc2ccc([N+](=O)[O-])o2)C(=O)N1", "outcome": "inactive"}
{"compound": "FC(F)(F)COC(OCC(F)(F)F)OCC(F)(F)F", "outcome": "inactive"}
{"compound": "FC(F)(F)C(F)(F)C(F)(F)C(F)(F)C(F)(F)C(F)(F)I", "outcome": "inactive"}
{"compound": "O=C(O)CO", "outcome": "inactive"}
{"compound": "O=C(Cl)C(F)(F)C(F)(F)C(F)(F)C(=O)Cl", "outcome": "inactive"}
{"compound": "NC(N)=O", "outcome": "inactive"}
{"compound": "OCc1c[nH]c2ccccc12", "AC50": "69 µM (active) and 62.6 µM (active) and 49.8 µM (active)", "outcome": "inactive"}
{"compound": "S=P(N1CC1)(N1CC1)N1CC1", "AC50": "157 µM (active)", "outcome": "inactive"}
{"compound": "CCCCC(CC)C(=O)OCCOCCOCCOC(=O)C(CC)CCCC", "note": "(stereo unspecified)", "AC50": "160 µM (active)"}
{"compound": "CC(C)c1nnc2ccc(-c3ocnc3-c3cc(F)ccc3F)cn12", "outcome": "inactive"}
{"compound": "CCCCCCCC1CCC(=O)O1", "note": "(stereo unspecified)", "outcome": "inactive"}
{"compound": "NCC(F)(F)C(F)(F)C(F)(F)C(F)(F)F", "outcome": "inactive"}
{"compound": "CCCCCCCCCCCCCCO", "AC50": "78 µM (active)"}
{"compound": "CCCCCCCCCC", "outcome": "inactive"}
{"compound": "OC(O)(C(F)C(O)(O)C(F)(F)F)C(F)(F)F", "AC50": "37.9 µM (active) and 4.59 µM (active)"}
{"compound": "FC(F)=C(F)C(F)(F)C(F)(F)C(F)(F)C(F)(F)C(F)(F)C(F)(F)F", "outcome": "inactive"}
{"compound": "O=C(N[C@H](CO)[C@H](O)c1ccc([N+](=O)[O-])cc1)C(Cl)Cl", "outcome": "inactive"}
{"compound": "OCCC(F)(F)C(F)(F)C(F)(F)C(F)(F)F", "outcome": "inactive"}
{"target": "Aryl hydrocarbon receptor (Homo sapiens) (UniProt P35869)", "sequence (P35869 whole entry, looked up)": "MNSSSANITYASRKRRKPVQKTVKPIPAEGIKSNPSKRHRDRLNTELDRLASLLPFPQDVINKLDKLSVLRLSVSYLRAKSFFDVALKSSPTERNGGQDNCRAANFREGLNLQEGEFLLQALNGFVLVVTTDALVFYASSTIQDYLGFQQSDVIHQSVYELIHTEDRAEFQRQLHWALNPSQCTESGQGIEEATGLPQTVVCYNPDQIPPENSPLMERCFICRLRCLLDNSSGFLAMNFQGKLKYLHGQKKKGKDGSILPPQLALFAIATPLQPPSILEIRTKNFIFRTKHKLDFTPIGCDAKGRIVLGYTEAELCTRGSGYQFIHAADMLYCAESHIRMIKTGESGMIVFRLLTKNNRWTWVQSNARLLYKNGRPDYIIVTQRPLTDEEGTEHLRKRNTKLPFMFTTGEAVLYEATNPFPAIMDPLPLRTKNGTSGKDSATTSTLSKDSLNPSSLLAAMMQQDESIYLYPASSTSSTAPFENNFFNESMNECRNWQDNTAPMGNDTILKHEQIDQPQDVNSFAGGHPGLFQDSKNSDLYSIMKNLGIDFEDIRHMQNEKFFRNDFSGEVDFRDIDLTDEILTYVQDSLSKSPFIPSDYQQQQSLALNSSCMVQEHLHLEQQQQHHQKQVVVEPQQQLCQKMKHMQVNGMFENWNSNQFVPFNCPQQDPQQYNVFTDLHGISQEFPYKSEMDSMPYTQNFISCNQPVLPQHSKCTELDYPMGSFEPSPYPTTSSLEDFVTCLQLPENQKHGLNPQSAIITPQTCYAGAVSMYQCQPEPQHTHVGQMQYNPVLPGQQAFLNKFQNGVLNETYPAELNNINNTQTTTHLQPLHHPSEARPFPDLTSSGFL", "experiment": "ATG_Ahr_CIS: Attagene CIS-FACTORIAL HepG2 Assay for human Aryl Hydrocarbon Receptor (Ahr) (AID 2282930)", "conditions": "HepG2 AhR cis-factorial reporter transcription; actives raise or lower the signal", "procedure,_shortened": "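Reporter mRNA levels, quantified by RT-PCR and fluorescent capillary electrophoresis, reflect endogenous AhR transcriptional activity in HepG2 cells carrying transfected cis-promoter reporter constructs. Readout at 24 h post-dose; gain or loss fitted against DMSO baseline.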"}
{"compound": "C[Si](C)(C)C(F)(F)C(F)(F)C(F)(F)F", "outcome": "inactive"}
{"compound": "FC(F)C(F)(F)COCC1CO1", "note": "(stereo unspecified)", "outcome": "inactive"}
{"compound": "CCN(CC)C(=S)SSC(=S)N(CC)CC", "outcome": "inactive"}
{"compound": "CCc1cccc(CC)c1N", "outcome": "inactive"}
{"compound": "Cc1cccc(O)c1C", "outcome": "inactive"}
{"compound": "C[C@]12C=CC(=O)C=C1CC[C@H]1[C@@H]3C[C@@H](O)[C@](O)(C(=O)CO)[C@@]3(C)C[C@H](O)[C@@]12F", "outcome": "inactive"}
{"compound": "O=S(=O)(O)CCC(F)(F)C(F)(F)C(F)(F)C(F)(F)C(F)(F)C(F)(F)F", "outcome": "inactive"}
{"compound": "O=C1CN(N=Cc2ccc([N+](=O)[O-])o2)C(=O)N1", "outcome": "inactive"}
{"compound": "FC(F)(F)COC(OCC(F)(F)F)OCC(F)(F)F", "outcome": "inactive"}
{"compound": "FC(F)(F)C(F)(F)C(F)(F)C(F)(F)C(F)(F)C(F)(F)I", "outcome": "inactive"}
{"compound": "O=C(O)CO", "outcome": "inactive"}
{"compound": "O=C(Cl)C(F)(F)C(F)(F)C(F)(F)C(=O)Cl", "outcome": "inactive"}
{"compound": "S=P(N1CC1)(N1CC1)N1CC1", "outcome": "inactive"}
{"compound": "CC(C)c1nnc2ccc(-c3ocnc3-c3cc(F)ccc3F)cn12", "outcome": "inactive"}
{"compound": "CCCCCCCC1CCC(=O)O1", "note": "(stereo unspecified)", "outcome": "inactive"}
{"compound": "NCC(F)(F)C(F)(F)C(F)(F)C(F)(F)F", "outcome": "inactive"}
{"compound": "CCCCCCCCCCCCCCO", "AC50": "114 µM (active)"}
{"compound": "CCCCCCCCCC", "outcome": "inactive"}
{"compound": "OC(O)(C(F)C(O)(O)C(F)(F)F)C(F)(F)F", "outcome": "inactive"}
{"compound": "FC(F)=C(F)C(F)(F)C(F)(F)C(F)(F)C(F)(F)C(F)(F)C(F)(F)F", "outcome": "inactive"}
{"compound": "O=C(N[C@H](CO)[C@H](O)c1ccc([N+](=O)[O-])cc1)C(Cl)Cl", "outcome": "inactive"}
{"compound": "OCCC(F)(F)C(F)(F)C(F)(F)C(F)(F)F", "outcome": "inactive"}
